In PubChem BioAssay AID485272 (The Scripps Research Institute Molecular Screening Center, 2010):
Among all 330,000 compounds or so, about 1,300 (0.39%) were called active. This is one part of a sample in which actives are shown more often than they occur. Unmarked numbers belong to inactive results.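 How the source made its calls: active means percent inhibition above a cutoff equal to the mean of all tested compounds plus 3 SD (cut at about 15% in these data); inactive means the rest.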

Biological target: Protein-arginine deiminase type-4 (Homo sapiens) (UniProt Q9UM07)
Assay: human PAD4 inhibitors, primary screen, biochemical, fluorescence polarization, 1536-well format (AID 485272);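 further: 0% = PAD4 with RCA probe and DMSO and 100% = probe without PAD4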
Details: recombinant PAD4, RCA probe fluorescence polarization; at 6.36 µM; hits give high values

Chain of Protein-arginine deiminase type-4 (Homo sapiens) (Q9UM07 whole entry, looked up): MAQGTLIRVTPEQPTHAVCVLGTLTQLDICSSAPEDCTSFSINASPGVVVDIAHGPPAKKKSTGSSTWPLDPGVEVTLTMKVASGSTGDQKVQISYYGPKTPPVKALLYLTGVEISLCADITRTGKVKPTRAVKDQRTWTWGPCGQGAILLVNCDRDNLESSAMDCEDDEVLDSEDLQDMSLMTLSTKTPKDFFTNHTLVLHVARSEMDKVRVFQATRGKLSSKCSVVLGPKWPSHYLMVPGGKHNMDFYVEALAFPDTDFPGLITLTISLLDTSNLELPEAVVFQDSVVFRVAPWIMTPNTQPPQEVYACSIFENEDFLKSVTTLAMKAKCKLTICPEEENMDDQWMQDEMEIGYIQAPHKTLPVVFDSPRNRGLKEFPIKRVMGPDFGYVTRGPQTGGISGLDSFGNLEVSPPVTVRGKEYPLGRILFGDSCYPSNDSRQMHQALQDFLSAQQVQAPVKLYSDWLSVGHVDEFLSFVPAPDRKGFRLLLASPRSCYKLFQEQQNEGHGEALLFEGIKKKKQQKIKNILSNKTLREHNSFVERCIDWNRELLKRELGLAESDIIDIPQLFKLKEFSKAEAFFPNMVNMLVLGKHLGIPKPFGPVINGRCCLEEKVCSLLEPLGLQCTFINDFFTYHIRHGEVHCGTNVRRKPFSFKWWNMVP

Compound | inhibition
Nc1scc[n+]1Cc1cccc2cccnc12 | -3.55%
Cc1[nH]nc(-c2ccc(OCc3cnn(-c4ccccc4)c3)cc2O)c1Oc1ccc(Cl)cc1 | -2.55%
COc1ncnc2c1N=C1CC(C)(C)CC(N)=C1S2 | 16.7% (active)
CC(C)N(Cc1ccccc1)C(=O)COC(=O)c1ccccc1SCC(=O)N1CCCC1 | -1.69%
Oc1ccc(N=Cc2sc3ccccc3c2Cl)cc1 | 19.9% (active)
Clc1ccc(C2=CSC3=Nc4cccc5cccc(c45)N23)cc1 | 15.1% (active)
Cn1c(SCC(=O)Nc2nccs2)nnc1-c1cccnc1 | 0.78%
CSc1ccc(/C=C2\NC(=O)NC2=O)cc1 | -0.37%
Cc1ccc(-c2cc(C(=O)NCc3cn(C)nc3C)c3cc(Br)ccc3n2)cc1 | 2.48%
C=CCN1C2CCCC1CC(NC(=S)Nc1cccc(OC)c1)C2 (stereo not given) | 3.98%
Cc1c(NC(=O)Nc2ccccc2Cl)sc(=S)n1C | -3.79%
CCOc1ccc(S(=O)(=O)N2CCCCC2)cc1NC(=O)CN1CCCC1c1cccs1 (stereo not given) | -0.57%
CNC(=O)c1ccsc1NC(=O)c1ccc(S(=O)(=O)N2CCOCC2)cc1 | -4.29%
CC(NCCO)C(=O)C12CC3CC(CC(C3)C1)C2 (stereo not given) | -1.18%
O=S(=O)(Cc1nnnn1-c1ccc(Br)cc1)c1ccc(F)cc1 | -0.08%
CCC(CO)Oc1cc(NC(=O)c2cccc3ccccc23)c2ncn(C(C)C)c2c1 (stereo not given) | -7.37%
Oc1c(C=Nc2cccc3nsnc23)ccc2ccccc12 | 39.1% (active)
COc1cccc(NC(=O)C2c3cc(OC)c(OC)cc3C(=O)N(C)C2c2cccnc2)c1 (stereo not given) | 69.3% (active)
Cc1ccc(NC(=O)Nc2ccc3oc(C)nc3c2)cc1 | -0.57%
COCCN1C=C2C(=O)C(C)(OC(=O)C3CCCC3)C(=O)C=C2C=C1c1ccsc1 (stereo not given) | 17.8% (active)
CS/C(=C\C(=O)c1ccco1)Nc1ccccc1Cl | 0.03%
O=C(NCc1ccccn1)c1ccc2nc(-c3ccco3)c(-c3ccco3)nc2c1 | 7.09%
CC(=O)Oc1ccc(N(C(C)=O)S(=O)(=O)c2ccc3ccccc3c2)cc1Br | -0.04%
CC(=O)N(c1ccc2oc(=O)sc2c1)S(=O)(=O)c1ccc(C)cc1 | 19.6% (active)

Compound | inhibition
O=C1COc2ccc(S(=O)(=O)Nc3ccc(OC(F)(F)F)cc3)cc2N1 | -0.73%
CC(C)(C)NC(=O)NC(=O)COC(=O)C1(C)CC1(Cl)Cl (stereo not given) | -0.93%
COC(=O)c1cc(NC(=O)c2cc(C(C)(C)C)nn2Cc2cccc(C)c2)ccc1N1CCOCC1 | 2.9%
COc1ccccc1N1CC(C(=O)NCCN2C(=O)S/C(=C\c3cccnc3)C2=O)CC1=O (stereo not given) | 1.63%
O=C1c2oc3ccc(Br)cc3c(=O)c2C(c2cccc(F)c2)N1CCO (stereo not given) | -4.97%
CCCCNC(=S)NNC(=O)c1cc(C)on1 | -2.6%
O=C(N1CCOCC1)N(Cc1ccccc1)c1ccccn1 | -6.6%
O=C(NCCSCc1ccccc1)c1ccc(Cl)c(S(=O)(=O)N2CCOCC2)c1 | 1.45%
Cc1nc(N2CCCC2C(=O)O)c2oc3ccccc3c2n1 (stereo not given) | -1.75%
Cc1cc2c(cc1C)N(C(=O)CN1C(=O)c3ccccc3C1=O)C(C)(C)c1ssc(=S)c1-2 | 44.1% (active)
CN1CCN(S(=O)(=O)c2ccc(NC(=O)C3CCCO3)cc2)CC1 (stereo not given) | 2.71%
CC(C)(C)NC(=O)/C(=C/c1cccnc1)NC(=O)c1ccco1 | 0.75%
CC[N+](C)(CC)CCC[n+]1c(-c2ccccc2)c2cc(N)ccc2c2ccc(N)cc21 | 62.4% (active)
CC(C)n1cnc2c(NCc3ccccc3)cc(OCC3CCN(C)CC3)cc21 | 16.8% (active)
C/C(=N\NC(=O)c1ccoc1C)c1ccccc1O | -6.31%
COc1ccc(-c2cc(C(=O)NCCCN3CCOCC3)no2)cc1 | -1.77%
Cc1nn(C)cc1N1C(=O)c2cccc3c(N)ccc(c23)C1=O | 26.9% (active)
COc1ccccc1OCCCCCCN1CCN(C)CC1 | -0.69%
O=C(NC(=S)Nc1ccc(Cl)cc1Cl)C1CC1 | 1.69%
Cc1nn(-c2ccccc2)c2c1C(c1ccc(F)cc1)C(C#N)=C(N)O2 (stereo not given) | -1.5%
COc1ccc(C2(O)C(=O)Nc3ccccc32)cc1 (stereo not given) | 0.37%
Cc1ccc(N=C2NC(=O)c3cccc([N+](=O)[O-])c32)cc1 | -1.46%
OC1CSc2nc3ccccc3n2C1 (stereo not given) | -1.87%
COc1ccc(S(=O)(=O)N(CC(=O)NCc2ccco2)c2ccc(F)cc2)cc1 | -1.25%

Compound | inhibition
CCOc1ccc(S(=O)(=O)n2ccnc2)c2ccccc12 | 3.78%
Cc1ccc(C(NC(=O)N2CCCC2)C(Cl)(Cl)Cl)cc1F (stereo not given) | 0.88%
Cc1ccc(-n2[nH]c(C)c(/C=N/NC(=O)c3cccc([N+](=O)[O-])c3)c2=O)cc1C | -0.65%
CCCCC[C@@H]1C=C(C(=O)O)[C@H](c2ccc(C#N)cc2)N1S(=O)(=O)c1ccc(C)cc1 | 0.94%
COc1ccc(OC)c(CNC(=O)C2CCCN(c3nc4ccccc4o3)C2)c1 (stereo not given) | 0.33%
CC(C)CNC(=O)CC(NCC(C)C)C(=O)O (stereo not given) | -2.65%
COCC(C)n1c(C)cc(C(=O)CSc2cc(C)c3ccccc3n2)c1C (stereo not given) | -0.49%
CC(C)C(NC(=O)OCc1ccccc1)C(=O)OCC(=O)N1C(C)CCCC1C (stereo not given) | 2.54%
CN(C)S(=O)(=O)c1cccc(-c2nn(-c3ccccc3)cc2/C=C2\SC(=S)N(CC(=O)O)C2=O)c1 | 29.1% (active)
CCOc1ccc(C(c2c(C)[nH][nH]c2=O)c2c(C)[nH][nH]c2=O)cc1OCC | -2.1%
Cc1nc2ccc(NC(=O)C(F)(F)F)cc2o1 | 27.5% (active)
COc1cc(OC)cc(C(=O)Nc2ccc(-c3nc4ccccc4o3)c(O)c2)c1 | -9.35%
O=C(O)CC(SCC(=O)Nc1ccc(Br)cc1)C(=O)O (stereo not given) | 1.63%
CC(=O)c1cccc(-n2nnnc2SCC(=O)NNC(=O)C2CCCCC2)c1 | 0.09%
CCC(C)NC(=O)Cn1nc(C(F)(F)F)c2c1CCC2 (stereo not given) | 0.61%
COC(=O)CCCC1=CC2=CC(=O)C(C)(OC(=O)c3cccs3)C(=O)C2=CN1c1cccc(C#N)c1 (stereo not given) | 4.64%
CCC(CO)Oc1cc(NC(=O)c2cccc(F)c2)c2ncn(C(C)C)c2c1 (stereo not given) | 3.9%
CC(C)n1cnc2c(NCc3ccccc3)cc(N[C@@H](CO)Cc3ccccc3)cc21 | 32.9% (active)
O=c1c(F)cn(C2CCCO2)c(=O)n1Cc1ccccc1Cl (stereo not given) | -4.61%
CCOCC(=O)NCc1ccc2c(c1)cc(C)n2C | 6.21%
N#C/C(=C(/O)Cc1cccc2ccccc12)c1nc2ccccc2s1 | -0.3%
CO[C@H]1[C@@H]2C=CO[C@@H](O[C@H]3O[C@@H](CO)[C@H](O)[C@@H](O)[C@@H]3O)[C@@H]2[C@@]2(CO)O[C@@H]12 | 1.64%
Cc1ccc(S(=O)(=O)NC(=O)COc2ccccc2C)cc1 | -0.01%
O=C(CCNS(=O)(=O)c1ccc(Br)s1)NCc1ccccc1Cl | -0.29%

Compound | inhibition
O=C(NCC1CCCO1)c1ccc2ccccc2n1 (stereo not given) | 0.05%
COCCCNC(NC(=O)c1ccc(C)cc1)C(Cl)(Cl)Cl (stereo not given) | -2.56%
CCn1c(SCC(=O)Nc2sc(C)c(C)c2C#N)nnc1C1CC1 | -2.74%
COc1ccc2cc(C(=O)NCC3CCCO3)[nH]c2c1 (stereo not given) | -4.37%
CC(C)CC(=O)NC(=S)Nc1ccc(F)cc1F | -0.18%
COc1cc(/C=C2/C(=O)NN(c3cccc(Cl)c3)C2=O)cc(Br)c1O | -6.98%
Cc1nn(C(=O)c2ccoc2C)c(N)c1-c1ccccc1 | 17.4% (active)
NC(N)=N/N=C/c1ccc(OCc2ccc(Cl)cc2Cl)cc1 | -4.09%
N#CC1=C(N)C(C#N)(C#N)[C@H](c2ccsc2)[C@H]2COCC=C12 | -0.34%
CC(NC(=O)c1cc(=O)[nH]c2ccccc12)c1ccc(F)cc1F (stereo not given) | -7%
CC(C)Cc1nc(Nc2ccc(S(=O)(=O)N3CCCC3)cc2)c2nnn(Cc3ccccc3)c2n1 | -3.06%
O=C(c1ccc(F)c(S(=O)(=O)N2CCOCC2)c1)N(CCc1ccccc1)Cc1ccccc1 | -3.27%
Oc1ccc(-c2[nH]ncc2-c2nc3ccccc3s2)c(O)c1 | 3.22%
Oc1ccc(/C=N/N(Cc2ccccc2)c2ccccc2)cc1 | 2.9%
Cc1ccc2c(c1)-c1c(ssc1=S)C(C)(C)N2C(=O)CN1C(=O)c2ccccc2C1=O | 0.29%
O=C(NCCc1ccccc1Cl)C1CCC(=O)N(CCCc2ccccc2)C1 (stereo not given) | 1.05%
COc1cccc(NC(=O)NCCN2CCCCC2)c1 | -0.52%
Cc1nn(-c2ccccc2)c(C)c1NC(=O)CCl | 1.95%
C[C@H](CO)N1C[C@H](C)[C@@H](CN(C)Cc2ccc(-c3ccccc3)cc2)Oc2ccc(NC(=O)Cn3cnnn3)cc2C1=O | -5.03%
CC(C)(C)NC(=O)NC(=O)COC(=O)CCC1CCCCC1 | 41.1% (active)
COc1ccc(C(=O)Nc2ccc(C(=O)NCC3CCCO3)cc2)c(OC)c1OC (stereo not given) | 2.07%
Cc1ccc(C2CC(c3cccc(NS(C)(=O)=O)c3)=NN2S(C)(=O)=O)cc1 (stereo not given) | -2.1%
CC(=O)Oc1ccccc1C(=O)Nc1ncc([N+](=O)[O-])s1 | 21.3% (active)
